# Experimental data from PubChem BioAssay (Tox21).
# Records with an inconclusive call do not appear. A number with no mark means an inactive call. Active and inactive are the calls of the source. Calls follow the shape of the dose curve; as a rule, active = well fitted inhibition curve with a large enough effect in the repeat runs; inconclusive = weak or mixed curves; inactive = no such curve, though single readings can be large or run the other way.
# Molecular target: Cytochrome P450 2C19 (Homo sapiens) (UniProt P33261)
# Sequence (P33261 whole entry, looked up): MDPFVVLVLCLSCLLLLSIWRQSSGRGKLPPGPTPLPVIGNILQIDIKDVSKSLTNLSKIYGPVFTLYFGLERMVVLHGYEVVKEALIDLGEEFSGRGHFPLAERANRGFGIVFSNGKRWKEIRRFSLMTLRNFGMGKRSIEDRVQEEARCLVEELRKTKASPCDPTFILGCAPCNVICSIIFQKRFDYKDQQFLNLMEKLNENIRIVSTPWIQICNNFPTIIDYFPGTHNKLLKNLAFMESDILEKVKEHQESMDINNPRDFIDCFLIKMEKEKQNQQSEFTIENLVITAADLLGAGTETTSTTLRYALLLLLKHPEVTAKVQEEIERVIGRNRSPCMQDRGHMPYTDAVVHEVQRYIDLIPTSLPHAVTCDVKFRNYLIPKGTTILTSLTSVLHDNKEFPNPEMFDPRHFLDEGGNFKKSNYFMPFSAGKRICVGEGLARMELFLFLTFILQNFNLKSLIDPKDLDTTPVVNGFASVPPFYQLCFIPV
# Assay: Cytochrome P450 Family 2 Subfamily C Member 19 (CYP2C19) small molecule antagonists: luciferase reporter qHTS assay (AID 1671197); also: nearly all actives have a fitted effect of over 65% in size
# Details: P450-Glo CYP2C19 enzyme, luciferin luminescence, 1 h; series mostly up to 115 µM; activity change, negative = inhibition: at the top concentration
# Description: National Center for Advancing Translational Sciences [NCATS]
# U.S. Environmental Protection Agency [EPA]
# National Institutes of Environmental Health Sciences [NIEHS]
# National Toxicology Program [NTP]
# U.S. Food and Drug Administration [FDA]
# Cytochrome P450 (CYP) enzymes are membrane-bound hemeproteins that play a key role in metabolism of drugs and xenobiotics. Evaluation of the effect of chemicals on CYP isozymes is useful to minimize the adverse drug reactions and toxicities in drug development process. Tox21 chemicals were tested for their effect on CYP enzyme activities by using P450-Glo (TM) screening systems (Promega Corporation, Madison, WI). These systems provide a luminescent method containing proluciferin substrates and are converted to luciferin products by CYP isozymes. The luciferin products formed are detected with a luciferin detection reagent, and the amount of light produced is proportional to CYP activity. P450-Glo (TM) CYP2C19 screening system (Catalog. No. V9880) was used to detect the compounds that interfere in CYP2C19 activity. The positive control compound used for CYP2C19 assay is ketoconazole (Sigma-Aldrich, St. Louis, MO).
# Tox21 Assay Protocol Summary:
# Two ul of enzyme-substrate mix was dispensed into medium binding white/solid 1536-well plates (Greiner Bio-One North America Inc., Monroe, NC) using a BioRaptr Flying Reagent Dispenser (FRD, Beckman Coulter, Brea, CA). Compounds dissolved in DMSO and positive control (ketoconazole) were transferred to the assay plates at 23 nl using a Pintool station (Wako, San Diego, CA). The assay plates were incubated at room temperature for 10 min. Then 2 ul of NADPH regeneration solution was added to each well of the assay plates using an FRD and incubated at 37C for 1 h. The reaction was stopped by adding 4 ul of detection reagent using an FRD and after 20 min incubation at room temperature the luminescence signal was measured using a ViewLux plate reader (Perkin Elmer, Shelton, CT). Data were expressed as relative luminescence units.
# % is scaled to controls: 0 for no effect and ±100 for the full control effect; potency is read from the fitted curve at half-maximal effect.
SMILES,Potency,"activity change, negative = inhibition"
ClCCCN1CCN(c2cccc(Cl)c2)CC1,8.71 µM (active),–
CCN(CC)CCOC(=O)C(C)(c1ccccc1)c1ccccc1,3.89 µM (active),–
O=C(CCN1CC1)OCC(CO)(COC(=O)CCN1CC1)COC(=O)CCN1CC1,–,-10.5%
CC1CCCCC1NC(=O)Nc1ccccc1 (stereo not given),11.2 µM (active),–
COP(N)(=S)Oc1ccccc1C(=O)OC(C)C (stereo not given),0.178 µM (active),–
CCCCc1c(C)nc(NCC)[nH]c1=O,79.6 µM (active),–
CNC(=O)Oc1ccccc1C1OCCO1,–,-12.7%
Fc1cc(Br)ccc1CBr,–,7.45% [at 52.9 µM]
CCCSC(=O)Cl,–,-10.3%
C1CCC(C2CCCCC2)CC1,–,-13.3%
Cc1cc(C)c(C(=O)P(=O)(C(=O)c2c(C)cc(C)cc2C)c2ccccc2)c(C)c1,35.6 µM (active),–
CCOC(=O)N(C)C(=O)CSP(=S)(OCC)OCC,0.126 µM (active),–
Cc1cnc[nH]1,–,-4.46%
CCC(C)(C)c1cc(-n2nc3ccccc3n2)c(O)c(C(C)(C)CC)c1,20.3 µM (active),–
CCOP(=S)(OCC)Oc1nc(Cl)n(C(C)C)n1,0.252 µM (active),–
CN1C(=S)CN=C(c2ccccc2)c2cc(Cl)ccc21,21.9 µM (active),–
CN1CCN(C(=O)O[C@H]2c3nccnc3C(=O)N2c2ccc(Cl)cn2)CC1,–,10.6% [at 52.9 µM]
O=C(Cc1ccccc1)OCc1ccccc1,10.1 µM (active),–
CNNC,–,-14.7%
CCN(Cc1ccc(Cl)nc1)/C(=C/[N+](=O)[O-])NC,–,24.4% [at 52.9 µM]

SMILES,Potency,"activity change, negative = inhibition"
CCCCC(=O)Cl,–,-17.8%
O=[N+]([O-])c1cccc(O)c1,–,5.36%
CCN(CC)C(=O)[C@@H]1C=C2c3cccc4[nH]cc(c34)C[C@H]2N(C)C1,165 µM (active),–
OCCSCSCCO,–,-21.4%
CCCCP(CCCC)CCCC,31.7 µM (active),–
C[C@]12CC[C@H]3[C@@H](CCC4=CC(=O)CC[C@@]43C)[C@@H]1CC[C@@H]2C(=O)O,–,27.3% [at 52.9 µM]
CC(Cl)(Cl)[N+](=O)[O-],–,0.615%
CCN(CC)c1nc(C)cc(OP(=S)(OC)OC)n1,0.178 µM (active),–
CCOP(=S)(OCC)Oc1ncn(-c2ccccc2)n1,1 µM (active),–
CCC(=O)c1ccccc1,–,-32.9%
CCOP(=S)(Oc1cnc(C(C)(C)C)nc1)OC(C)C (stereo not given),0.356 µM (active),–
COc1cc2c(cc1OC)[C@@]13CCN4CC5=CCO[C@H]6CC(=O)N2[C@H]1[C@H]6[C@H]5C[C@H]43,–,1.42%
CCc1cc2c(s1)-n1c(C)nnc1CN=C2c1ccccc1Cl,–,7.5% [at 52.9 µM]
Cc1nc(N)nc(N)n1,–,-11.7%
Cc1nnc2n1-c1sc(CCC(=O)N3CCOCC3)cc1C(c1ccccc1Cl)=NC2,–,31.7% [at 52.9 µM]
N#CC(CCc1ccc(Cl)cc1)(Cn1cncn1)c1ccccc1 (stereo not given),0.2 µM (active),–
CC1=C(C(=O)O)N2C(=O)[C@@H](N)[C@H]2SC1,–,-10.3% [at 23.6 µM]
O=C1CN=C(c2ccccc2)c2cc([N+](=O)[O-])ccc2N1,–,4.31% [at 52.9 µM]
C[N+](=O)[O-],–,-2.22%
CC(C(=O)c1ccccc1)N(C)C (stereo not given),4.9 µM (active),–
